Experimental data published in PubChem BioAssay (NCI).
The panel holds about 79,000 compounds, 15% with a hit somewhere; the sample as a whole holds those more often. The source made the active and inactive calls. No stated cut-off is given here; in the data, active means growth inhibition above about 70%; inactive means the rest.

Legend:
[1] = NCI Yeast Anticancer Drug Screen. Data for the rad50 strain (AID 155);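 further: 0% = growth of vehicle-only cultures of the same strain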; conditions: S. cerevisiae rad50 strain growth inhibition, stronger effect = higher value
Method in brief: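 Cells are treated with compound, grown, and their growth is then scored against vehicle-only cultures of the same repair-deficient yeast strain.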

[2] = NCI Yeast Anticancer Drug Screen. Data for the mec2-1 strain (AID 157); conditions: S. cerevisiae mec2-1 strain, stronger effect = higher value
Method in brief: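 mec2-1 yeast strain, carrying an alteration in DNA damage repair or cell cycle control, was exposed to compounds; growth inhibition was measured relative to vehicle-treated controls.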

[3] = NCI Yeast Anticancer Drug Screen. Data for the sgs1 mgt1 strain (AID 161);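 further: 0% = growth of cultures given vehicle only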; conditions: S. cerevisiae sgs1 mgt1 strain, stronger effect = higher value
Method in brief: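 Compounds are added to genetically altered yeast, and growth is compared with cultures given vehicle alone to give percent inhibition.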

[4] = NCI Yeast Anticancer Drug Screen. Data for the cln2 rad14 strain (AID 165);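 further: 0% = growth equal to vehicle treated cultures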; conditions: S. cerevisiae cln2 rad14 strain, stronger effect = higher value
Method in brief: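 Yeast carrying cln2 and rad14 alterations (cell cycle control and DNA damage repair) were exposed to compounds. Growth inhibition was measured against vehicle-treated controls.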

[5] = NCI Yeast Anticancer Drug Screen. Data for the bub3 strain (AID 167); conditions: S. cerevisiae bub3 mutant strain, stronger effect = higher value
Method in brief: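 Part of a panel of yeast mutants defective in DNA damage repair or cell cycle regulation. Each strain is grown with compound, and inhibition is calculated relative to solvent-treated cultures.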

[6] = NCI Yeast Anticancer Drug Screen. Data for the mlh1 rad18 strain (AID 175); conditions: S. cerevisiae mlh1 rad18 strain growth inhibition, stronger effect = higher value
Method in brief: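 Growth inhibition of the yeast strain was measured after compound exposure and expressed relative to vehicle-treated controls. The strain carries defined defects in DNA damage repair.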

[7] = at 5.0 µM (retest, dose inferred, filed as 0.5)
[8] = at 50.0 µM (retest, dose inferred, filed as 5.0)

Measured: growth inhibition

CC(C)c1ccc2nc3ccc(C(=O)NCCN4CCN(c5ccccc5)CC4)cn3c(=O)c2c1
active: [1]; [8] 97% | [2]; [8] 98% | [3]; [8] 99% | [4]; [8] 97% | [5]; [8] 98% | [6]; [8] 97%
inactive: [1]; [7] 18% | [1]; at 50.0 µM 12.1% | [2]; [7] -9% | [2]; at 50.0 µM 16.6% | [3]; [7] 18% | [3]; at 50.0 µM 13.2% | [4]; [7] 3% | [4]; at 50.0 µM -7.8% | [5]; [7] 14% | [5]; at 50.0 µM -7.5% | [6]; [7] 4% | [6]; at 50.0 µM 5.15%

Cc1occc1C(=S)Nc1ccc(Cl)c(C(=O)OCC2CC2)c1
inactive: [1]; [7] -14% | [1]; [8] -3% | [2]; [7] -21% | [2]; [8] 5% | [3]; [7] -15% | [3]; [8] -3% | [4]; [7] 2% | [4]; [8] 62% | [5]; [7] -3% | [5]; [8] 17% | [6]; [7] -2% | [6]; [8] 8% | [6]; at 50.0 µM 16.2%
active: [1]; at 50.0 µM 84.8% | [2]; at 50.0 µM 86% | [3]; at 50.0 µM 81.4% | [4]; at 50.0 µM 82.5% | [5]; at 50.0 µM 80.2%

CC(=O)c1cc(-c2ccc(C)cc2)nc2c(C)cc(C)cc12
active: [4]; at 50.0 µM 76.8% | [5]; at 50.0 µM 95.2% | [6]; at 50.0 µM 94.2%
inactive: [1]; [7] 5% | [1]; [8] 15% | [1]; at 50.0 µM 32.9% | [2]; [7] 5% | [2]; [8] 33% | [2]; at 50.0 µM 60.5% | [3]; [7] 6% | [3]; [8] 32% | [3]; at 50.0 µM -9.2% | [4]; [7] 1% | [4]; [8] 41% | [5]; [7] 10% | [5]; [8] 40% | [6]; [7] 27% | [6]; [8] 41%

COC(=O)[C@@]12OC[C@]34[C@H]([C@@H](O)[C@@H]1O)[C@@]1(C)[C@H](O)C(=O)C=C(C)[C@@H]1C[C@H]3OC(=O)C(OC(C)=O)[C@@H]24 (some centres not stated)
active: [1]; [8] 98% | [1]; at 50.0 µM 91% | [2]; [8] 98% | [2]; at 50.0 µM 89.3% | [3]; [8] 98% | [3]; at 50.0 µM 87.8% | [4]; [8] 99% | [4]; at 50.0 µM 90.5% | [5]; [8] 98% | [5]; at 50.0 µM 90.5% | [6]; [8] 99% | [6]; at 50.0 µM 90.8%
inactive: [1]; [7] 36% | [2]; [7] 35% | [3]; [7] 30% | [4]; [7] 43% | [5]; [7] 19% | [6]; [7] 34%
